# An excerpt weighted towards active compounds, which were near 10% of everything screened.
# VDR inh – inhibitors of human vitamin D receptor. VDR-SRC2-3 peptide fluorescence polarization, 2 h. Potency, µM, inactives show max response, negative = inhibition, usual class: inhibitors. hit rate 0.93% among 400,000; also: potency is read from the fitted curve at half-maximal effect
# Target sequence (P11473 whole entry, looked up): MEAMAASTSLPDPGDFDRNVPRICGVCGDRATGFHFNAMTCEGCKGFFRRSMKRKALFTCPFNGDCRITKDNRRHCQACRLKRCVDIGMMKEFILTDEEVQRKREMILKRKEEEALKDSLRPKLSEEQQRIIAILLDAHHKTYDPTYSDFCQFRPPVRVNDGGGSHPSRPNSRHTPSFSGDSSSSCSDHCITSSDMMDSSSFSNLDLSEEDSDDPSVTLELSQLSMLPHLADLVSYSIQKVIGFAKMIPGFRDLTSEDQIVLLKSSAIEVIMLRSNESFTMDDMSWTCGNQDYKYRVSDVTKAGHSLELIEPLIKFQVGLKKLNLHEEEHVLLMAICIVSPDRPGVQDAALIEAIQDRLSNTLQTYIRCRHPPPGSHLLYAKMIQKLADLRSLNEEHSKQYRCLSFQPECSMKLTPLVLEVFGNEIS
#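 Reagent solutions, kept cold and dark, are dispensed first; compounds are then pinned in at 23 nl, plates briefly spun, and incubated 2 h at ambient temperature. Inhibition of VDR–SRC2-3 peptide binding is read by fluorescence polarization.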
# G9a inh – blocks human histone lysine methyltransferase G9a | G9a H3K9 monomethylation, AlphaScreen, 2 h | Potency, µM (doses to about 102 µM), for inactives: top-dose activity, negative = inhibition, actives largely listed as inhibitors | AID 504332 | Q96KQ7 | hit rate 8.8% among 350,000; also: potency is read from the fitted curve at half-maximal effect; nearly all actives have a fitted effect of over 75% in size
#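 Enzyme 20 nM + cpd, 15 min RT; add b-H3K9 pep 500 nM / SAM 20 uM; 2 h RT; anti-H3K9me1 Ab 0.5 ug/mL + SA donor / anti-rabbit acceptor beads 20 ug/mL each, 10 min; AlphaScreen read.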
# MmCpn inh – blocks the Methanococcus maripaludis chaperonin Mm-Cpn | purified Mm-Cpn ATPase, ADP Transcreener TR-FRET | Potency, µM (doses to about 76.9 µM), for inactives: top-dose activity, negative = inhibition, hits mostly inhibitors | hit rate 0.031% among 330,000 | AID 504842; also: potency is read from the fitted curve at half-maximal effect; nearly all actives have a fitted effect of over 80% in size
#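 Inhibition of chaperonin ATP hydrolysis is measured as reduced ADP production, detected by competitive TR-FRET in which signal falls with ADP. Final enzyme 25 nM and ATP 10 uM, reacted 30 min at 37°C.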
# PLK1 PBD block – blocks phosphopeptide binding to human PLK1 polo-box domain; P53350; Plk1 PBD binding of FITC phosphopeptide, fluorescence polarization; Potency, µM, inactives show max response, negative = inhibition, hits mostly inhibitors; hit rate 2.8% among 360,000; also: potency is read from the fitted curve at half-maximal effect; series mostly up to about 57 µM; nearly all actives have a fitted effect of over 65% in size
# CCT modulator – cytosolic chaperonin activity modulation; activity change, % (test concentration not listed), hits read low; hit rate 0.3% among 360,000; purified chaperonin ATPase assay, HTRF ADP detection, 30 min; in the data active = activity change below about -30%
#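 We incubate TRiC, 40 or 20 nM final, with library compounds at 76 uM and 10 uM ATP for 30 min at 37 °C. ADP formed is detected with Transcreener HTRF reagents after 30 min at room temperature.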
# Sfp inh – blocks B. subtilis Sfp PPTase activity. Q9F4F7. Biochemical Sfp PPTase activity, qHTS. Potency, µM, without a hit: largest response in the series, negative = inhibition, hits mostly inhibitors. hit rate 3.5% among 310,000. AID 1490;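 also: the enzyme is Sfp with the accession as filed and its product quenches rhodamine fluorescence; potency is read from the fitted curve at half-maximal effect; 0% = enzyme reaction without inhibitor and -100% = no enzyme wells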
#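 Buffer: 50 mM Hepes-Na pH 7.6, 10 mM MgCl2, 0.01% Nonidet P-40, 0.01% BSA. Enzyme 15 nM, pre-exposed to compound 15 min; substrates then added and fluorescence change tracked over 30 min.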
# An asterisk follows results filed as active; ? = inconclusive; nt = no result given; [ ] = dose if it differs, or a comment. Unless noted, calls follow the shape of the dose curve; as a rule, active = well fitted curve in the direction sought with a large enough effect; inconclusive = small, poorly fitted or top-dose-only effect, or another doubt; inactive = no such curve, though single readings can be large; an effect the other way counts as inactive or inconclusive. Unless noted, % is scaled to controls: 0 for no effect and ±100 for the full control effect.
SMILES,VDR inh,G9a inh,MmCpn inh,PLK1 PBD block,CCT modulator,Sfp inh
NCCC[C@@H](CC(=O)N[C@@H]1CCNC[C@H]1C(=O)N[C@H](CC(=O)N[C@@H](CCC(=O)O)CC(=O)O)Cc1ccccc1)NC(=O)C[C@H](Cc1ccccc1)NC(=O)[C@@H]1CCCC[C@H]1N,4%,nt,nt,nt,nt,-4%
O=C(Nc1ccc(-c2cn3c(n2)SCC3)cc1)c1ccc2ccccc2n1,-15%,-35%,-4%,-2%,-11,-4%
NC(=O)CC(NC(=O)c1cccc(Br)c1)c1ccc(N2CCCCCC2)c([N+](=O)[O-])c1 (configuration not stated),-18%,nt,0%,0%,-1,-5%
CCCOc1ccc(Cc2nn3c(=O)/c(=C/c4ccco4)sc3nc2=O)cc1,-7%,?,-2%,-11%,-1,50µM*
C/C(CC(=O)Nc1ccc(F)cc1F)=N\NC(=O)C(=O)N1CCCCC1,nt,2%,-1%,nt,nt,10%
CC(C)(C)NC(=O)c1oc2ccccc2c1NC(=O)c1ccc(F)cc1,7%,-16%[59 µM],nt,nt,nt,nt
O=C(O)c1cccc2c1C(=O)c1ccccc1C2=O,-11%,?,0%,-4%,1,-8%
CCCCCC1CC1C(=O)N/N=C/c1ccc(N(C)C)cc1 (configuration not stated),-4%,16µM*,2%,-6%,1,-16%
COc1ccccc1CCC(=O)Nc1ccc2c(c1)CN(CCCn1cccn1)CC2,7%,?,1%,?,0,-3%
CC1CCCC(NC(=O)CSc2ccc(F)cc2)C1C (configuration not stated),6%,-1%,-2%,-7%,-1,8%
COc1cc(C(c2sc3nc(C)nn3c2O)N2CCc3ccccc3C2)cc(OC)c1OC (configuration not stated),6%,22µM*,1%,-11%,1,-13%
O=C(Nc1cccc(F)c1)C1CCN(c2nc3ccccc3[nH]2)CC1,11%,5%[59 µM],nt,nt,nt,nt
Cc1cccc(NC(=O)CN2C(=O)S/C(=C\c3ccc(O)c([N+](=O)[O-])c3)C2=O)c1,-8%,35µM*,-3%,-27%,-3,-8%
S=c1[nH]nc(COc2ccccc2)n1/N=C/c1ccccn1,-9%,?,3%,0%,-3,-70%
CCOc1ccc(/C=C/C(=O)Nc2ccc(N3CCOCC3)cc2)cc1,?,nt,-1%,3.4µM*,-1,-8%
S=c1[nH]nc(-c2ccco2)n1/N=C/C(Cl)=C/c1ccccc1,?,4.5µM*,-1%,?,0,?
O=C(O)c1cc2c(cc1Cl)N1CCCCCC1=NS2(=O)=O,-27%,-36%,4%,-2%,-1,9%
Cc1nn2c(-c3ccco3)ccnc2c1-c1ccc(Cl)cc1,-12%,-30%[59 µM],nt,nt,nt,nt
O=c1ccc2cc(S(=O)(=O)N3CCOCC3)ccc2o1,8%,4%[59 µM],0%,-8%,-1,16%
CC(=C/c1ccccc1)/C=N/n1c(C)n[nH]c1=S,-14%,nt,4%,-4%,-1,-7%
NC(=O)[C@@H]1CCNc2c(I)cc([N+](=O)[O-])cc2C(=O)N[C@@H](CO)C(=O)N[C@@H](Cc2ccc(O)cc2)C(=O)N1,nt,10µM*,-4%,nt,nt,-2%
Cc1ccc(NC(=O)C2CC(=O)n3ncnc3N2)cc1C (configuration not stated),-10%,56µM*,-3%,6%,0,15%
CC1(C)Cc2c(c(N3CCCC3)[nH]c(=S)c2C#N)CO1,nt,?,-5%,nt,nt,40µM*
COC(=O)C1=C(C)NC=C([N+](=O)[O-])C1c1ccc(OC)cc1 (configuration not stated),-10%,-40%[59 µM],-1%,3%,2,14µM*
O=S(=O)(Nc1ccc2c(c1)OCO2)c1ccccc1,-16%,14µM*,-1%,-9%,-4,-6%
COc1ccc(Oc2ncc3nc(CCc4ccccc4)c(=O)n(C4CC4)c3n2)cc1,-23%,-3%[12.7 µM],nt,nt,nt,-8%
Cn1c(=O)c2[nH]c(N=NNc3ccccc3F)nc2n(C)c1=O,79µM*,1.8µM*,3%,-16%,2,25µM*
Cn1c(-c2ccc(Br)o2)nc2cc(Br)ccc21,-20%,?,-5%,?,-5,40µM*
Nc1sccc1C(=O)c1ccccc1,-15%,45µM*,-3%,-11%,-2,28µM*

# Source: PubChem BioAssay
